Measurements taken from PubChem BioAssay AID1053118 (Broad Institute, 2014).
Measured potencies and affinities stand elsewhere. Activity calls are given as the source filed them.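 Rule for the calls: active = fitted half-maximal concentration for ATP signal loss at most twice the top valid dose; inconclusive = flat curve between -70 and -30%, or an invalid fit; inactive = flat within ±30%, wrong direction, or potency past limit.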

Experiment: HepG2 cell cytotoxicity, dose response, cytotoxicity control, cherry-picks, set 5 (AID 1053118)
Settings: HepG2 viability, ATP luminescence, 72 h; series mostly up to 26 µM

| SMILES | outcome |
| --- | --- |
| O=C(CCC(=O)c1cccs1)NCc1cccnc1 | inactive |
| CCOC(=O)c1nnn(-c2ccc(OC)cc2)c1N | inactive |
| Cc1ccc(-c2nc3ncccc3o2)cc1NC(=O)c1ccco1 | inactive |
| CN1c2ccc(-c3ccccc3)cc2[C@H]2[C@H](CCN2C(=O)CN2CCOCC2)[C@H]1CO | inactive |
| COCC(=O)Nc1ccc2c(c1)C(=O)N(C)[C@H]1CC[C@@H](CC(=O)NCc3ccccc3Cl)O[C@H]1CO2 | inactive |
| C[C@H]1CN([C@@H](C)CO)C(=O)c2cc(-c3ccccc3)cnc2O[C@@H]1CN(C)Cc1ccccc1 | inactive |
| COC(=O)C[C@@H]1CC[C@@H]2[C@H](COc3ccc(NC(=O)Cc4cccs4)cc3C(=O)N2C)O1 | inactive |
| CCCCNC(=O)Nc1nc2ccc(CC)cc2s1 | inactive |
| Cc1cc(C)c(S(=O)(=O)Nn2cnnc2)c(C)c1 | inactive |
| C[C@H](CO)N1C[C@H](C)[C@H](CN(C)Cc2ccc(-c3ccccc3)cc2)Oc2ccc(NC(=O)C3CCCCC3)cc2C1=O | inactive |
| CCCc1cc(C(=O)OC)c(NC(=O)CCC(=O)O)s1 | inactive |
| O=C(CCNS(=O)(=O)c1cccc2nonc12)NC1CCCc2ccccc21 (stereo not given) | inactive |
| C[C@H](O)C#Cc1ccc2c(c1)O[C@H](CN(C)C)[C@@H](C)CN([C@@H](C)CO)S2(=O)=O | inactive |
| COC(=O)C[C@H]1CC[C@@H]2[C@H](COc3ccc(NC(=O)Cc4cccs4)cc3C(=O)N2C)O1 | inactive |
| CC(NC(=O)CSc1ccc(S(=O)(=O)N2CCOCC2)cn1)c1ccc(Cl)cc1Cl (stereo not given) | inactive |
| C[C@H](O)C#Cc1ccc2c(c1)O[C@@H](CN(C)C)[C@H](C)CN([C@H](C)CO)S2(=O)=O | inactive |
| Cc1cccc(N2CCN(S(=O)(=O)c3cn(C)cn3)CC2)c1C | inactive |
| Cc1ccccc1S(=O)(=O)N1CC[C@H]2[C@H](CO)Nc3ccc(-c4ccc(C#N)cc4)cc3[C@H]21 | inactive |

| SMILES | outcome |
| --- | --- |
| CO[C@H]1CN(C)C(=O)c2cc(NC(=O)Nc3ccc(Cl)c(Cl)c3)ccc2OC[C@@H](C)NC[C@H]1C | inactive |
| COCC(C)n1c(SCc2nc(N)nc(Nc3ccccc3C)n2)nc2ccccc2c1=O (stereo not given) | inactive |
| C[C@H]1CN([C@@H](C)CO)C(=O)c2cc(-c3ccccc3)cnc2O[C@H]1CN(C)C(=O)c1cccc(F)c1 | inactive |
| COc1ccc(Cl)cc1NC(=O)CSc1nc(Nc2ccccc2)nc(N2CCOCC2)n1 | inactive |
| OC(CNC1CCCc2ccccc21)COc1c(Cl)cccc1Cl (stereo not given) | inactive |
| CN(C)c1ccc(-c2ccnc3c2CC(C)(C(=O)NCC2CC2)O3)cc1 (stereo not given) | inactive |
| Cn1cnc(S(=O)(=O)N2CCN(c3ccccc3)CC2)c1 | inactive |
| CCC(C)(C)NC(=O)C(OC(=O)c1ccco1)c1ccccc1OC (stereo not given) | inactive |
| Cc1oc2ccc(O)cc2c1C(=O)c1ccc(Br)cc1 | inactive |
| Cc1cccc(NC(=O)Nc2ccc(S(=O)(=O)Nc3onc(C)c3C)cc2)c1 | inactive |
| CN(C)C(=O)c1ccc(-c2ccc3c(c2)[C@H]2[C@H](CCN2C(=O)c2ccc(F)cc2)[C@@H](CO)N3C)cc1 | inactive |
| N#C[C@@H]1[C@@H](c2ccccc2C2=CCCCC2)[C@@H](CO)N1S(=O)(=O)c1ccccc1 | inactive |
| N#Cc1ccc(-c2ccc3c(c2)[C@@H]2[C@@H](CCN2S(=O)(=O)c2cccc(F)c2)[C@H](CO)N3)cc1 | inactive |
| C[C@@H]1CN([C@H](C)CO)C(=O)c2cc(NC(=O)C3CCCCC3)ccc2O[C@@H]1CN(C)Cc1ccc(-c2ccccc2)cc1 | inactive |
| C[C@H](CO)N1C[C@H](C)[C@@H](CN(C)C(=O)c2cccc(F)c2)Oc2ncc(-c3ccccc3)cc2C1=O | inactive |
| COC(=O)C[C@@H]1CC[C@@H]2[C@@H](COc3ccc(NC(=O)Cc4cccs4)cc3C(=O)N2C)O1 | inactive |
| CN1c2ccc(-c3ccccc3)cc2[C@@H]2[C@@H](CCN2C(=O)CN2CCOCC2)[C@@H]1CO | inactive |
